About 2,000 (36%) of roughly 5,500 compounds were called active. Roughly 18% stayed inconclusive and do not appear here. Cut-off read from the data, not from the text of the source: active = normalized growth mostly below about 0.91 (no sharp cut-off); inconclusive = no clear call, values can overlap the other calls; inactive = mostly above about 0.92. The list shows a part of the results.
Assay: chemical genetic growth profiling, strain panel (AID 1159580);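 note: tested at 20 µM; growth read once vehicle control cultures reached saturation at 30 °C; 1 = growth at the plate median or of vehicle wells; lower values mean less growth of the strain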
Conditions: growth OD

Measured: normalized growth

CCc1cccc(C)c1N(C(=O)CCl)C(C)COC (stereo unspecified)
inactive: S. cerevisiae deletion strains, locus YAL013W, strain DEP1, hits give low values 1.01 | S. cerevisiae deletion strains, locus YBR021W, strain FUR4, hits give low values 0.996 | S. cerevisiae deletion strains, locus YBR229C, strain ROT2, hits give low values 1 | S. cerevisiae deletion strains, locus YCL029C, strain bik1, hits give low values 1.02 | S. cerevisiae deletion strains, locus YDL035C, strain GPR1, hits give low values 1.02 | S. cerevisiae deletion strains, locus YDL074C, strain BRE1, hits give low values 1.02 | S. cerevisiae deletion strains, locus YDL101C, strain DUN1, hits give low values 1.02 | S. cerevisiae deletion strains, locus YDL134C, strain PPH21, hits give low values 1.01 | S. cerevisiae deletion strains, locus YDL185W, strain tfp1, hits give low values 1.02 | S. cerevisiae deletion strains, locus YDL192W, strain arf1, hits give low values 1.02 | S. cerevisiae deletion strains, locus YDR101C, strain arx1, hits give low values 1.01 | S. cerevisiae deletion strains, locus YDR150W, strain NUM1, hits give low values 1.01 | S. cerevisiae deletion strains, locus YDR162C, strain NBP2, hits give low values 1.01 | S. cerevisiae deletion strains, locus YDR318W, strain mcm21, hits give low values 1.01 | S. cerevisiae deletion strains, locus YDR388W, hits give low values 1.01 | S. cerevisiae deletion strains, locus YDR502C, strain sam2, hits give low values 1.02 | S. cerevisiae deletion strains, locus YEL061C, strain CIN8, hits give low values 1.01 | S. cerevisiae deletion strains, locus YER110C, hits give low values 1.02 | S. cerevisiae deletion strains, locus YER155C, strain BEM2, hits give low values 1.01 | S. cerevisiae deletion strains, locus YER167W, strain BCK2, hits give low values 1.02 | S. cerevisiae deletion strains, locus YGL078C, strain dbp3, hits give low values 1.01 | S. cerevisiae deletion strains, locus YGL086W, strain mad1, hits give low values 1.01 | S. cerevisiae deletion strains, locus YGL248W, strain PDE1, hits give low values 1.01 | S. cerevisiae deletion strains, locus YGR078C, strain PAC10, hits give low values 1.02 | S. cerevisiae deletion strains, locus YGR135W, strain pre9, hits give low values 1.01 | S. cerevisiae deletion strains, locus YGR229C, strain SMI1, hits give low values 1.03 | S. cerevisiae deletion strains, locus YGR252W, strain gcn5, hits give low values 1.01 | S. cerevisiae deletion strains, locus YHR030C, strain SLT2, hits give low values 1.01 | S. cerevisiae deletion strains, locus YHR079C, strain IRE1 (second series), hits give low values 1.02 | S. cerevisiae deletion strains, locus YHR094C, strain hxt1, hits give low values 1.02 | S. cerevisiae deletion strains, locus YHR129C, strain ARP1, hits give low values 1.01 | S. cerevisiae deletion strains, locus YHR200W, strain rpn10, hits give low values 1.02 | S. cerevisiae deletion strains, locus YIL066C, strain RNR3, hits give low values 1.02 | S. cerevisiae deletion strains, locus YIL073C, strain SPO22, hits give low values 1.05 | S. cerevisiae deletion strains, locus YIL125W, strain kgd1, hits give low values 1.02 | S. cerevisiae deletion strains, locus YIR030C, strain dcg1, hits give low values 1.02 | S. cerevisiae deletion strains, locus YJL095W, strain BCK1, hits give low values 0.991 | S. cerevisiae deletion strains, locus YJL134W, strain LCB3, hits give low values 1.02 | S. cerevisiae deletion strains, locus YJL168C, strain set2, hits give low values 1.01 | S. cerevisiae deletion strains, locus YJL187C, strain SWE1 (second series), hits give low values 1.01 | S. cerevisiae deletion strains, locus YJR043C, strain POL32, hits give low values 1.02 | S. cerevisiae deletion strains, locus YJR075W, strain HOC1, hits give low values 1.01 | S. cerevisiae deletion strains, locus YKL009W, strain mrt4, hits give low values 1.03 | S. cerevisiae deletion strains, locus YKL068W, hits give low values 1.01 | S. cerevisiae deletion strains, locus YKL085W, strain MDH1 (second series), hits give low values 1.02 | S. cerevisiae deletion strains, locus YKL085W, strain MDH1, hits give low values 1.02 | S. cerevisiae deletion strains, locus YKL190W, strain CNB1, hits give low values 1.02 | S. cerevisiae deletion strains, locus YKR001C, strain vps1, hits give low values 1.03 | S. cerevisiae deletion strains, locus YLR039C, strain RIC1, hits give low values 0.993 | S. cerevisiae deletion strains, locus YLR058C, strain SHM2, hits give low values 1.01 | S. cerevisiae deletion strains, locus YLR102C, strain apc9, hits give low values 1.02 | S. cerevisiae deletion strains, locus YLR262C, strain YPT6, hits give low values 1.03 | S. cerevisiae deletion strains, locus YLR268W, strain sec22, hits give low values 1.01 | S. cerevisiae deletion strains, locus YLR330W, strain CHS5, hits give low values 1.01 | S. cerevisiae deletion strains, locus YLR342W, strain FKS1 (second series), hits give low values 1.04 | S. cerevisiae deletion strains, locus YLR371W, strain rom2, hits give low values 1.02 | S. cerevisiae deletion strains, locus YLR418C, strain cdc73, hits give low values 1.01 | S. cerevisiae deletion strains, locus YML016C, strain PPZ1, hits give low values 1.01 | S. cerevisiae deletion strains, locus YML032C, strain rad52, hits give low values 0.992 | S. cerevisiae deletion strains, locus YML124C, strain tub3, hits give low values 1.02 | S. cerevisiae deletion strains, locus YMR078C, strain ctf18, hits give low values 1.02 | S. cerevisiae deletion strains, locus YMR223W, strain ubp8, hits give low values 1.02 | S. cerevisiae deletion strains, locus YMR263W, strain SAP30, hits give low values 1 | S. cerevisiae deletion strains, locus YMR307W, strain GAS1, hits give low values 1 | S. cerevisiae deletion strains, locus YNL067W, strain RPL9B, hits give low values 1.01 | S. cerevisiae deletion strains, locus YNL128W, strain TEP1, hits give low values 1.01 | S. cerevisiae deletion strains, locus YNL153C, strain GIM3, hits give low values 1.01 | S. cerevisiae deletion strains, locus YNL233W, strain BNI4, hits give low values 1.01 | S. cerevisiae deletion strains, locus YNL250W, strain rad50, hits give low values 1.01 | S. cerevisiae deletion strains, locus YNL271C, strain bni1, hits give low values 1.03 | S. cerevisiae deletion strains, locus YNL298W, strain CLA4, hits give low values 1.02 | S. cerevisiae deletion strains, locus YNL307C, strain MCK1, hits give low values 1.02 | S. cerevisiae deletion strains, locus YNL322C, strain KRE1, hits give low values 1.01 | S. cerevisiae deletion strains, locus YNR052C, strain pop2, hits give low values 1.02 | S. cerevisiae deletion strains, locus YOL006C, strain TOP1, hits give low values 1.03 | S. cerevisiae deletion strains, locus YOL012C, strain htz1 0.819 | S. cerevisiae deletion strains, locus YOL147C, strain pex11, hits give low values 1.02 | S. cerevisiae deletion strains, locus YOR061W, strain CKA2, hits give low values 1.01 | S. cerevisiae deletion strains, locus YOR069W, strain VPS5, hits give low values 1.01 | S. cerevisiae deletion strains, locus YOR136W, strain idh2, hits give low values 1.01 | S. cerevisiae deletion strains, locus YOR144C, strain elg1, hits give low values 1.02 | S. cerevisiae deletion strains, locus YOR184W, strain ser1, hits give low values 1.03 | S. cerevisiae deletion strains, locus YOR316C, strain cot1, hits give low values 1.02 | S. cerevisiae deletion strains, locus YPL055C, strain LGE1, hits give low values 1.03 | S. cerevisiae deletion strains, locus YPL241C, strain CIN2, hits give low values 1.02 | S. cerevisiae deletion strains, locus YPR119W, strain clb2, hits give low values 1.01 | S. cerevisiae deletion strains, locus YPR141C, strain kar3, hits give low values 1.02 | S. cerevisiae deletion strains, locus YPR163C, strain tif3, hits give low values 1.02 | S. cerevisiae deletion strains, locus YPR167C, strain met16, hits give low values 1.02 | S. cerevisiae deletion strains, strain wtn01, hits give low values 1.02 | S. cerevisiae strains, strain wild type, hits give low values 1
